{
  "source": "the supplement of paper PMC8728848",
  "test_in_all_cases": "glycan array binding signal (z-score within array); higher = stronger binding",
  "conditions_in_all_cases": "glycan notation: IUPAC condensed, linker removed",
  "key": {"[1]": {"molecular_target": "Fuc(a1-2)Gal(b1-3)GalNAc", "in_short": "(§1)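 The binding signal is a Z-score computed within each array and averaged over linkers. Arrays of the same protein sequence at different concentrations or buffers were also averaged together. Data originate from 3228 arrays in the Consortium for Functional Glycomics database, kept only where the protein sequence was available.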"}, "[2]": {"molecular_target": "Fuc(a1-2)Gal(b1-3)GalNAc(a1-3)[Fuc(a1-2)]Gal(b1-4)GlcNAc", "in_short": "as §1"}, "[3]": {"molecular_target": "Fuc(a1-2)Gal(b1-3)GalNAc(b1-3)Gal(a1-4)Gal(b1-4)Glc", "in_short": "as §1"}, "[4]": {"molecular_target": "Fuc(a1-2)Gal(b1-3)GlcNAc(b1-2)Man(a1-3)[Fuc(a1-2)Gal(b1-3)GlcNAc(b1-2)Man(a1-6)]Man(b1-4)GlcNAc(b1-4)GlcNAc", "in_short": "as §1"}, "[5]": {"molecular_target": "Fuc(a1-2)Gal(b1-3)GlcNAc(b1-3)Gal(b1-4)Glc", "in_short": "as §1"}, "[6]": {"molecular_target": "Fuc(a1-2)Gal(b1-3)GlcNAc(b1-3)GalNAc", "in_short": "as §1"}, "[7]": {"molecular_target": "Fuc(a1-2)Gal(b1-3)[Fuc(a1-4)]GlcNAc(b1-2)Man(a1-3)[Fuc(a1-2)Gal(b1-3)[Fuc(a1-4)]GlcNAc(b1-2)Man(a1-3)]Man(b1-4)GlcNAc(b1-4)GlcNAc", "in_short": "as §1"}, "[8]": {"molecular_target": "Fuc(a1-2)Gal(b1-4)[Fuc(a1-3)]GlcNAc(b1-2)[Fuc(a1-2)Gal(b1-4)[Fuc(a1-3)]GlcNAc(b1-4)]Man(a1-3)[Fuc(a1-2)Gal(b1-4)[Fuc(a1-3)]GlcNAc(b1-2)Man(a1-6)]Man(b1-4)GlcNAc(b1-4)GlcNAc", "in_short": "as §1"}, "[9]": {"molecular_target": "Fuc(a1-2)Gal6S(b1-4)Glc", "in_short": "as §1"}, "[10]": {"molecular_target": "Fuc(a1-2)Gal6S(b1-4)Glc6S", "in_short": "as §1"}, "[11]": {"molecular_target": "Fuc(a1-2)[Gal(a1-3)]Gal(b1-3)GalNAc(b1-3)Gal(a1-4)Gal(b1-4)Glc", "in_short": "as §1"}, "[12]": {"molecular_target": "Fuc(a1-2)[Gal(a1-3)]Gal(b1-4)GlcNAc(b1-2)Man(a1-3)[Fuc(a1-2)[Gal(a1-3)]Gal(b1-4)GlcNAc(b1-2)Man(a1-6)]Man(b1-4)GlcNAc(b1-4)GlcNAc", "in_short": "as §1"}, "[13]": {"molecular_target": "Fuc(a1-2)[GalNAc(a1-3)]Gal(b1-3)GlcNAc(b1-6)GalNAc", "in_short": "as §1"}, "[14]": {"molecular_target": "Fuc(a1-2)[GalNAc(a1-3)]Gal(b1-4)GlcNAc(b1-3)Gal(b1-4)GlcNAc", "in_short": "as §1"}, "[15]": {"molecular_target": "Fuc(a1-2)[GalNAc(a1-3)]Gal(b1-4)GlcNAc(b1-3)Gal(b1-4)GlcNAc(b1-3)Gal(b1-4)GlcNAc", "in_short": "as §1"}, "[16]": {"molecular_target": "Fuc(a1-2)[GalNAc(a1-3)]Gal(b1-4)GlcNAc(b1-6)GalNAc", "in_short": "as §1"}, "[17]": {"molecular_target": "Fuc(a1-2)[GalNAc(a1-3)]Gal(b1-4)[Fuc(a1-3)]GlcNAc", "in_short": "as §1"}, "[18]": {"molecular_target": "Fuc(a1-3)GlcNAc", "in_short": "as §1"}, "[19]": {"molecular_target": "Gal(a1-3)Gal(b1-3)GlcNAc", "in_short": "as §1"}, "[20]": {"molecular_target": "Gal(a1-3)Gal(b1-3)GlcNAc(b1-6)GalNAc", "in_short": "as §1"}, "[21]": {"molecular_target": "Gal(a1-3)Gal(b1-4)GlcNAc", "in_short": "as §1"}, "[22]": {"molecular_target": "Gal(b1-2)Gal", "in_short": "as §1"}, "[23]": {"molecular_target": "Gal(b1-3)GalNAc(a1-3)[Fuc(a1-2)]Gal(b1-4)GlcNAc", "in_short": "as §1"}, "[24]": {"molecular_target": "Gal(b1-3)GlcNAc(b1-3)Gal(b1-4)GlcNAc", "in_short": "as §1"}, "[25]": {"molecular_target": "Gal(b1-3)GlcNAc(b1-6)GalNAc", "in_short": "as §1"}, "[26]": {"molecular_target": "Gal(b1-3)GlcNAc6S", "in_short": "as §1"}, "[27]": {"molecular_target": "Gal(b1-3)[Fuc(a1-4)]GlcNAc(b1-2)Man", "in_short": "as §1"}, "[28]": {"molecular_target": "Gal(b1-3)[Fuc(a1-4)]GlcNAc(b1-2)Man(a1-3)[Gal(b1-3)[Fuc(a1-4)]GlcNAc(b1-2)Man(a1-6)]Man(b1-4)GlcNAc(b1-4)[Fuc(a1-6)]GlcNAc", "in_short": "as §1"}, "[29]": {"molecular_target": "Gal(b1-3)[GlcNAc(b1-6)]GalNAc", "in_short": "as §1"}, "[30]": {"molecular_target": "Gal(b1-4)GlcNAc(b1-2)[Gal(b1-4)GlcNAc(b1-6)]Man(a1-6)[Gal(b1-4)GlcNAc(b1-2)Man(a1-3)]Man(b1-4)GlcNAc(b1-4)[Fuc(a1-6)]GlcNAc", "in_short": "as §1"}, "[31]": {"molecular_target": "Gal(b1-4)GlcNAc(b1-3)Gal(b1-4)GlcNAc(b1-3)Gal(b1-4)GlcNAc(b1-3)Gal(b1-4)GlcNAc(b1-3)Gal(b1-4)GlcNAc(b1-2)Man(a1-3)[Gal(b1-4)GlcNAc(b1-3)Gal(b1-4)GlcNAc(b1-3)Gal(b1-4)GlcNAc(b1-3)Gal(b1-4)GlcNAc(b1-3)Gal(b1-4)GlcNAc(b1-2)Man(a1-6)]Man(b1-4)GlcNAc(b1-4)GlcNAc", "in_short": "as §1"}},
  "note": "Many of the other results were omitted from the sample, so the strongest signals are more common in it than they were.",
  "data": [
    {"binder": "Clec12b (Mus musculus), Q149M0 (protein) MSDEVTYATLMLQDSARVRGNQDGNNLRKEGHPAQSSLWRGAALSLMTLCLVLVTGLVTLATMFLQVSNDINSDSEKLSQLQKSIHPQQDNLSESLNSSRKSLTEESLQSQISALLERQEQMATKLCKEFLIHASDHKCNPCPKTWQWYGNSCYYFSINEEKSWSDSRKDCIDKNATLVKIDSTEERDLLQSQLSLTFSFFWLGLSWNSSGRNWLWEDGSFPPPTLFSDKELASFNGSRDCAYFERGNIYASRCSAEIPWICEKTASLVKTEDLD", "values": [
      {"measurement": "glycan array binding signal (z-score)", "setting": "[1]", "value": -0.451},
      {"measurement": "glycan array binding signal (z-score)", "setting": "[2]", "value": 0.211},
      {"measurement": "glycan array binding signal (z-score)", "setting": "[3]", "value": -0.395},
      {"measurement": "glycan array binding signal (z-score)", "setting": "[4]", "value": 2.66},
      {"measurement": "glycan array binding signal (z-score)", "setting": "[5]", "value": 3.25},
      {"measurement": "glycan array binding signal (z-score)", "setting": "[6]", "value": -0.484},
      {"measurement": "glycan array binding signal (z-score)", "setting": "[7]", "value": 2.58},
      {"measurement": "glycan array binding signal (z-score)", "setting": "[8]", "value": 2.82},
      {"measurement": "glycan array binding signal (z-score)", "setting": "[9]", "value": 0.808},
      {"measurement": "glycan array binding signal (z-score)", "setting": "[10]", "value": -0.568},
      {"measurement": "glycan array binding signal (z-score)", "setting": "[11]", "value": -0.052},
      {"measurement": "glycan array binding signal (z-score)", "setting": "[12]", "value": 0.853},
      {"measurement": "glycan array binding signal (z-score)", "setting": "[13]", "value": 4.57},
      {"measurement": "glycan array binding signal (z-score)", "setting": "[14]", "value": -0.749},
      {"measurement": "glycan array binding signal (z-score)", "setting": "[15]", "value": -0.115},
      {"measurement": "glycan array binding signal (z-score)", "setting": "[16]", "value": 0.308},
      {"measurement": "glycan array binding signal (z-score)", "setting": "[17]", "value": -0.288},
      {"measurement": "glycan array binding signal (z-score)", "setting": "[18]", "value": -0.323},
      {"measurement": "glycan array binding signal (z-score)", "setting": "[19]", "value": 5.35},
      {"measurement": "glycan array binding signal (z-score)", "setting": "[20]", "value": -0.324},
      {"measurement": "glycan array binding signal (z-score)", "setting": "[21]", "value": 0.53},
      {"measurement": "glycan array binding signal (z-score)", "setting": "[22]", "value": 2.74},
      {"measurement": "glycan array binding signal (z-score)", "setting": "[23]", "value": -0.587},
      {"measurement": "glycan array binding signal (z-score)", "setting": "[24]", "value": -0.41},
      {"measurement": "glycan array binding signal (z-score)", "setting": "[25]", "value": -0.588},
      {"measurement": "glycan array binding signal (z-score)", "setting": "[26]", "value": 0.486},
      {"measurement": "glycan array binding signal (z-score)", "setting": "[27]", "value": 0.927},
      {"measurement": "glycan array binding signal (z-score)", "setting": "[28]", "value": 3.71},
      {"measurement": "glycan array binding signal (z-score)", "setting": "[29]", "value": -0.137},
      {"measurement": "glycan array binding signal (z-score)", "setting": "[30]", "value": 0.226},
      {"measurement": "glycan array binding signal (z-score)", "setting": "[31]", "value": 0.028}
    ]}
  ]
}
